SMILES strings stand for the structures.

This note sets out measurements from the supplement of paper PMC13380429.

This test relates to Vero E6 infected with SARS-CoV-2. As to the kind of experiment: SARS-CoV-2 infection rate relative to infected DMSO; higher = more infection, active = 60 or less. Conditions: 24 h.
Turning to `CCOC(=O)[C@@]1(CCCCCCOc2ccc(Cl)cc2)CO1` [etomoxir] (10 µM), the SARS-CoV-2 infection rate is 109% (inactive). For `O=C(O)Cc1ccc(OCCNC[C@H](O)c2ccccc2)cc1` (10 µM), the SARS-CoV-2 infection rate is 106% (inactive). Consider `CCCN(CCC)C1Cc2cc(OC)c(OC)cc2C1` (10 µM), for which the SARS-CoV-2 infection rate was 109% (inactive). Regarding `Nc1nc2c(c(N3CCNCC3)n1)CCC1=C2[C@@H]2CCCC[C@@H]2O1` (10 µM), the SARS-CoV-2 infection rate was 83.5% (inactive). Consider `CCO[C@@H]1OC(=O)C[C@@H]1NC(=O)[C@@H]1CCCN1C(=O)[C@@H](NC(=O)c1ccc(N)c(Cl)c1)C(C)(C)C` (10 µM), for which the SARS-CoV-2 infection rate is 116% (inactive). In the case of `CC(=O)Nc1ncc([N+](=O)[O-])s1` [nithiamide] (10 µM), the SARS-CoV-2 infection rate is 90% (inactive). As for `CC(C)(CO)c1cc2cc(NC(=O)C3(c4ccc5c(c4)OC(F)(F)O5)CC3)c(F)cc2n1C[C@@H](O)CO` [tezacaftor] (10 µM), the SARS-CoV-2 infection rate was 108% (inactive). As for `C[C@@H](O[C@H]1OCCN(Cc2nn(P(=O)(O)O)c(=O)[nH]2)[C@H]1c1ccc(F)cc1)c1cc(C(F)(F)F)cc(C(F)(F)F)c1` [fosaprepitant-dimeglumine] (10 µM), the SARS-CoV-2 infection rate was 112% (inactive).

In the case of `C#CCC(Cc1cnc2nc(N)nc(N)c2n1)c1ccc(C(=O)N[C@@H](CCC(=O)O)C(=O)O)cc1` (some centres not stated) [pralatrexate] (10 µM), the SARS-CoV-2 infection rate is 104% (inactive). Regarding `N[C@H](Cc1cc(I)c(Oc2ccc(O)c(I)c2)c(I)c1)C(=O)O` [liothyronine-(isomer)] (10 µM), the SARS-CoV-2 infection rate was 106% (inactive). Turning to `COc1ccc2c(c1)/C(=C/c1cnc[nH]1)C(=O)N2` (0.833333 µM), the SARS-CoV-2 infection rate is 109% (inactive).

Take `O=C(Nc1ccccc1)Nc1ccc(-c2ccc(C(=O)[C@@H]3CCC[C@@H]3C(=O)O)cc2)cc1` (10 µM): the SARS-CoV-2 infection rate was 102% (inactive). As to `CN(Cc1ccc(C(C)(C)C)cc1)Cc1cccc2ccccc12` [butenafine] (10 µM), the SARS-CoV-2 infection rate is 71% (inactive). Consider `C[C@@H](O)[C@@H]1NC(=O)[C@H](CCCCN)NC(=O)[C@@H](Cc2c[nH]c3ccccc23)NC(=O)[C@H](Cc2ccccc2)NC(=O)[C@@H](NC(=O)[C@H](N)Cc2ccccc2)CSSC[C@@H](C(=O)N[C@H](CO)[C@@H](C)O)NC1=O` [octreotide] (10 µM), for which the SARS-CoV-2 infection rate was 102% (inactive).

In the case of `COc1cc2c(cc1OC)[C@H](C)NCC2` [Isoquinoline,-6,7-dimethoxy-1-methyl-1,2,3,4-tetrahydro,] (10 µM), the SARS-CoV-2 infection rate is 105% (inactive).

For the compound `Cc1ccc2nc(NCCN)c3ncc(C)n3c2c1` (0.833333 µM), the SARS-CoV-2 infection rate is 116% (inactive). With `COCC1=C(C(=O)O)N2C(=O)[C@@H](NC(=O)/C(=N\OC)c3csc(N)n3)[C@H]2SC1` [cefpodoxime] (10 µM), the SARS-CoV-2 infection rate was 104% (inactive).

In the case of `O=C(O)c1cc(O)c2c(c1)[C@H]([C@H]1c3cc(C(=O)O)cc(O)c3C(=O)c3c(O[C@@H]4O[C@H](CO)[C@@H](O)[C@H](O)[C@H]4O)cccc31)c1cccc(O[C@@H]3O[C@H](CO)[C@@H](O)[C@H](O)[C@H]3O)c1C2=O` [sennoside-A] (10 µM), the SARS-CoV-2 infection rate is 113% (inactive). Next, `CO/N=C1\C[C@]2(C[C@@H]3C[C@@H](C/C=C(\C)C[C@@H](C)/C=C/C=C4\CO[C@@H]5[C@H](O)C(C)=C[C@@H](C(=O)O3)[C@]45O)O2)O[C@H](/C(C)=C/C(C)C)[C@H]1C` [moxidectin] (10 µM): 98.5% (inactive); `CCCCC(F)(F)[C@@]1(O)CC[C@H]2[C@@H](CC(=O)[C@@H]2CCCCCCC(=O)O)O1` [lubiprostone] (10 µM): 107% (inactive); `Cc1ccc(N(CC2=NCCN2)c2cccc(O)c2)cc1` [phentolamine] (10 µM): 98% (inactive).

`COC(=O)CCc1ccc(OCC(O)CNC(C)C)cc1` (configuration not stated) [esmolol] (10 µM): the SARS-CoV-2 infection rate is 116% (inactive). For the compound `CC(C)c1cccc2c1OC(C(C)C)C(=S)N2CC(=O)O` (configuration not stated) (10 µM), the SARS-CoV-2 infection rate is 102% (inactive). For `O=C1c2ccccc2C(Cc2ccncc2)(Cc2ccncc2)c2ccccc21` (10 µM), the SARS-CoV-2 infection rate was 98% (inactive). Next, `CN1CCN(c2ccc(-c3cccc(CN4CCOCC4)c3)cc2NC(=O)c2c[nH]c(=O)cc2C(F)(F)F)CC1` (10 µM): 115% (inactive); `Cc1ncc(C[n+]2csc(CCOP(=O)(O)OP(=O)(O)O)c2C)c(N)n1` [thiamine-pyrophosphate] (10 µM): 105% (inactive); `CN[C@H](CC(C)C)C(=O)N[C@H]1C(=O)N[C@@H](CC(N)=O)C(=O)N[C@H]2C(=O)N[C@H]3C(=O)N[C@H](C(=O)N[C@H](C(=O)O)c4cc(O)cc(O)c4-c4cc3ccc4O)[C@H](O[C@H]3C[C@](C)(N)[C@@H](O)[C@H](C)O3)c3ccc(c(Cl)c3)Oc3cc2cc(c3O[C@@H]2O[C@H](CO)[C@@H](O)[C@H](O)[C@H]2O[C@H]2C[C@](C)(NCc3ccc(-c4ccc(Cl)cc4)cc3)[C@@H](O)[C@H](C)O2)Oc2ccc(cc2Cl)[C@H]1O` [oritavancin] (10 µM): 92% (inactive).
